The list is not random: actives were taken first. Their share in the collection is about 2%.
LDHA block: blocks human lactate dehydrogenase A; purified LDHA, NADH/diaphorase-resazurin fluorescence; stronger effect = lower value; P00338; AID 1347041; 0.15% of 480,000 active; activity change, % (values are at about 110 or 230 µM); in the data active means activity change below about -30%; inconclusive means mostly about -25% to -30%;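 further: plate controls were DMSO wells for no effect and wells without enzyme for full effect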
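Human LDH5 at 2 nM final in Tris HCl pH 7.4 with 0.06 mM NADH and 0.2 mM pyruvate, reacted 5 minutes at room temperature. Remaining NADH coupled via diaphorase/resazurin; resorufin fluorescence read at 0 and 20 minutes, normalized to enzyme-free and DMSO wells.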
IDH1 R132H inh: inhibitors of human mutant IDH1 R132H; Potency, µM (top dose mostly 76.6 µM), for inactives: at the highest dose activity change, negative = inhibition, actives largely listed as inhibitors; 0.093% of 390,000 active; IDH1-R132H enzyme, NADPH consumption, diaphorase/resazurin fluorescence; AID 602179; further: potency means the concentration at half of the fitted maximal effect; on the % scale 0 is the no-effect control and ±100 the full control effect; nearly all actives have a fitted effect of over 65% in size
Target sequence (O75874 whole entry R132H, stated change not applied): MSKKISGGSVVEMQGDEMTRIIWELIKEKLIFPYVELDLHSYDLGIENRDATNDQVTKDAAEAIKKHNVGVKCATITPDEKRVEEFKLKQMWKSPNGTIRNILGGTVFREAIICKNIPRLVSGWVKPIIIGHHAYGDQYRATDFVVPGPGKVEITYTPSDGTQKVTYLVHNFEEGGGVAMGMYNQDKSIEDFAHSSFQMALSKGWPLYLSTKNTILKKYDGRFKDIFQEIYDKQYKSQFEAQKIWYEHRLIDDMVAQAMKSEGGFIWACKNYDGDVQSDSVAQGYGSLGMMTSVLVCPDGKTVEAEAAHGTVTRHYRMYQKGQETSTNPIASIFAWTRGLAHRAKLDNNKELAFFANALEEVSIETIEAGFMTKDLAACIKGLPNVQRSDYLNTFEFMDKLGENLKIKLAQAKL
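IDH1-R132H (0.5 ug/mL dispensed) in pH 7.5 Tris buffer was preincubated 30 min with compound, then given a substrate mix of 0.016 mM NADPH and 2 mM alpha-KG for 80 min at room temperature; remaining NADPH was read by diaphorase/resazurin fluorescence.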
aSyn yeast inh: rescues yeast growth from alpha-synuclein toxicity; Yeast expressing alpha-synuclein, growth rescue, BacTiter-Glo, 24 h; 0.14% of 370,000 active; Potency, µM (highest dose often 46.1 µM), without a hit: at the highest dose growth rescue (activation), usual class: activators; further: potency means the concentration at half of the fitted maximal effect; % of control where 0% means no effect; nearly all actives have a fitted effect of over 65% in size
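Screening used galactose-induced yeast with toxic alpha-synuclein levels, exposed to compound for 24 hr at 30 deg C. Cell growth, read with BacTiter-Glo luminescence, gave the measured signal.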
FUS suppressor: suppressors of FUS proteinopathy in yeast | 0.24% of 390,000 active | AID 1347120 | Potency, µM (highest dose often 76.6 µM), most hits filed as activators | S. cerevisiae FUS-expressing, growth rescue, OD600, 24 h;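 further: potency means the concentration at half of the fitted maximal effect; plate controls were DMSO vehicle for no effect and reference control for full effect; nearly all actives have a fitted effect of over 55% in size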
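Restored growth of FUS-toxic S. cerevisiae, read as 600 nm absorbance after 24 h at 30C in galactose medium (starting OD 0.005). Controls CP55940 and DMSO.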
TDP-43 yeast inh: TDP-43 toxicity inhibition in yeast; TDP-43 expressing yeast growth rescue, BacTiter-Glo, 24 h; Potency, µM (top dose mostly 46.1 µM), without a hit: at the top dose growth rescue (activation), actives largely listed as activators; 1.8% of 410,000 active; further: potency means the concentration at half of the fitted maximal effect; % of control where 0% means no effect; nearly all actives have a fitted effect of over 50% in size
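Galactose-induced TDP-43 yeast, OD600=0.02, compound pinned; 24 hr, 30 deg C; BacTiter-Glo luminescence for growth. Inhibitors of TDP-43 toxicity read as activators.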
Abeta rescue: A-beta toxicity reversal in yeast | yeast expressing A-beta42, growth rescue, OD600, 48 h; response scale: 0% DMSO, 100% iron-clioquinol control | 0.063% of 410,000 active | Potency, µM (titrated, usually from 46.1 µM), hits mostly activators | AID 1347071; further: potency means the concentration at half of the fitted maximal effect; nearly all actives have a fitted effect of over 55% in size
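Yeast growth medium received pinned compounds, then yeast cells expressing toxic A-beta were added; plates incubated at 30 C for 48 hr. Growth read as absorbance at 600 nm, normalized to DMSO and equimolar FeCl3 plus clioquinol controls.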
* = called active by the depositor; i = inactive; u = inconclusive; x = no result shown; [ ] = remark or other dose. Unless noted, the call rests on the fitted dose curve; in most records, active means well fitted curve in the direction sought with a large enough effect; inconclusive means small, poorly fitted or top-dose-only effect, or another doubt; inactive means no such curve, though single readings can be large; an effect the other way counts as inactive or inconclusive.

SMILES	LDHA block	IDH1 R132H inh	aSyn yeast inh	FUS suppressor	TDP-43 yeast inh	Abeta rescue
Cc1c(C(=O)N(C)Cc2ccccc2)sc2nc(-c3ccc(F)cc3)cn12	2.2	20.8%	x	u	22.4µM*	i
Cc1cc(C(=O)CSc2nnc(-c3ccncc3)n2-c2ccccc2)c(C)n1C	13.8	4.9%	-8.8%	31.6µM*	-6.2%	i
CCn1c2ccccc2c2cc(/C=C3/C=Cc4ccccc43)ccc21	-54.7*	x	0.4%	x	x	x
Nc1cc(S(=O)(=O)O)ccc1S(=O)(=O)O	9.7	x	x	x	x	x
CC(c1ccccc1)N(C)C(=O)COC(=O)c1cc2ccccc2[nH]1 (configuration not stated)	13.6	x	x	x	x	x
CCC(=O)C1=C(c2ccc(OC)cc2)N(C(=O)CC)n2cnnc2S1	0.2	x	x	x	x	x
Cc1ccc(C2=CC(c3ccc(C)cc3)n3ncnc3N2)cc1 (configuration not stated)	-2.4	0.7%	u	i	15.8µM*	u
CCCOC(=O)Nc1ccccc1N=C1CCC/C1=C\c1ccccc1	5.3	x	x	x	x	x
N#C/C(=C\c1c(F)cccc1Cl)C(=O)NC1CC1	-4.7	-3.8%	0.5%	i	12.6µM*	i
CC1CCN(c2c([N+](=O)[O-])nn(-c3ccc4c(c3)OCCO4)[n+]2[O-])CC1	6.7	3.7%	15.5%	u	12.6µM*	i
Fc1ccc(F)c(C2=NNC(=Nc3ccccc3F)SC2)c1	-1.9	u	-16.2%	i	-4.5%	i
CC1CCc2c(C(=O)NCCN3CCOCC3)csc2C1 (configuration not stated)	-7.8	0.0%	-6.1%	i	-19.8%	i
O=C(NNc1nc2ccc(F)cc2s1)c1cccc(F)c1	1.1	-0.2%	u	i	12.6µM*	u
Cc1cc(C)cc(Cn2c3ccc(NC(=S)NC4CCCCC4)cc3c(=O)n2C)c1	-1.0	x	-8.8%	28.2µM*	17.1%	i
O=C(NCc1ccc(Cl)cc1)c1cccc(-c2ccc(S(=O)(=O)N3CCCCC3)cc2)c1	-3.0	x	x	x	x	x
CCCCSc1ccc2nc(-c3ccc(C#N)cc3)cn2c1	-6.0	1.3%	-12.1%	i	11.2µM*	i
CC(O)CNCCCOc1ccc(C(C)(C)c2ccccc2)cc1 (configuration not stated)	-1.7	x	x	x	x	x
CC(=O)Oc1ccc2c(=O)oc(-c3ccccc3)nc2c1	-2.9	3.4%	-5.6%	i	-16.5%[1.82 µM]	i
CCc1ccc(OCC(=O)N(CC#N)C2CC2)cc1	-3.1	x	x	x	x	x
COc1ccccc1-c1nnc(C2CCN(C(=O)c3cccc(Cl)c3)CC2)o1	-2.9	-14.0%	x	i	20µM*	i
COc1ccc(C(=O)NC2CCC(C)CC2)cc1S(=O)(=O)N(C)C (configuration not stated)	-4.9	x	x	x	x	x
Cc1ccc(NS(=O)(=O)c2ccc(N/N=C/c3cc(C)[nH]c3C)c([N+](=O)[O-])c2)c(C)c1	-0.5	x	x	x	x	x
Cc1cc2c(c(C)nn2-c2ccccc2)c(=O)o1	-4.0	-2.7%	11.7%	i	17.3%	i
Cc1ccnc(NC(=O)Cc2ccc(-c3ccccc3)cc2)c1	0.0	-2.2%	4.9%	i	14.1µM*	i
COc1cc2c(cc1OC)CN(C1CC(=O)N(c3c(C)cccc3C)C1=O)CC2 (configuration not stated)	-4.7	-6.1%	9.9%	i	14.1µM*	i
SMILES	LDHA block	IDH1 R132H inh	aSyn yeast inh	FUS suppressor	TDP-43 yeast inh	Abeta rescue
CCOC(=O)C1CCN(S(=O)(=O)c2ccc(Br)c(OCC)c2)CC1	-2.8	3.5%	6.5%	5.62µM*	-5.1%	i
O=C(CCN1C(=O)NC2(CCCC2)C1=O)Nc1cccc2cccnc12	9.7	x	x	x	x	x
CC1(C(=O)NS(=O)(=O)c2ccccc2Cl)CCN1C(=O)C1(c2ccccc2)CC1 (configuration not stated)	-3.1	x	6.9%	i	0.0%	i
CCCCN(Cc1ccccc1)c1ccc(NS(=O)(=O)c2cc(C)ccc2C)cc1C(=O)O	9.6	x	x	x	x	x
COc1ccc(Cl)cc1NS(=O)(=O)c1ccc2[nH]c3c(c2c1)CCCC3	-0.5	-6.1%	x	i	12.6µM*	i
COc1ccc(Cl)cc1NS(=O)(=O)c1ccc(OC)c(OC)c1	-6.4	-3.5%	-2.0%	i	-6.9%	i
O=C(Nc1cccc(OC(F)(F)F)c1)C1Cc2c(-c3ccc(Cl)cc3)ccnc2O1 (configuration not stated)	2.6	x	u	i	20.7%	i
CCc1n[nH]c(=S)n1N=C1CCC(C)CC1 (configuration not stated)	-9.1	7.7%	-10.1%	i	3.55µM*	i
CCOc1ccccc1NC(=O)CSc1ccccc1	2.5	9.1%	2.9%	i	14.1µM*	i
Cc1c(C(=O)N(C)c2ccccc2)sc2nc(-c3ccc(F)cc3)cn12	7.2	4.7%	x	i	35.5µM*	i
COc1ccc(-c2nc(S(=O)(=O)c3ccc4c(c3)OCCO4)c(N3CCN(C)CC3)o2)cc1	-17.8	x	x	x	x	x
Cc1nonc1OCCNc1ccc([N+](=O)[O-])cc1[N+](=O)[O-]	-4.0	-1.0%	7.6%	x	u	u
CC(C)(CNC(=O)C(Cl)(Cl)Cl)CNC(=O)C(Cl)(Cl)Cl	8.5	x	x	x	x	x
N/C(=N\OC(=O)C1CCCCC1)c1ccc(Br)cc1	-5.3	28.1%	-18.9%	i	u	i
Cc1nn2c(-c3ccccc3)ccnc2c1Br	-3.1	1.3%	4.5%	i	20µM*	i
Cc1csc(Nc2ccc(Cl)cc2)n1	-2.1	4.7%	-7.0%	i	15.8µM*	u
CCOC(=O)N1CCN(C(=O)C[C@@H]2C[C@@]3(C(=O)OCC)CCC=C3N(Cc3cccc4ccccc34)C2=O)CC1	0.6	x	17.5%	i	15.8µM*	i
CC(=O)N1CCN(c2ccc(NC(=O)C(C)Oc3ccc(Cl)cc3Cl)cc2)CC1 (configuration not stated)	-1.8	-2.5%	3.0%	u	11.2µM*	i
COC(=O)[C@]12C[C@H](CC(=O)N3CCCCC3)C(=O)N(Cc3ccccc3)C1=C[C@H](COCc1ccccc1)O[C@@H]2C	x	x	x	i	x	x
CN(CC(=O)NC(C)(C)C)C(=O)c1ccc2ccccc2n1	-32.5*	x	x	x	x	x
c1ccc(CNc2ncnc3scc(-c4cccs4)c23)nc1	-3.8	14.4%	10.7%	i	17.8µM*	i
Cc1ccnc(NC(=O)Cc2ccc(Cl)cc2)c1	6.6	x	x	x	x	x
COc1ccc(CCNC(=O)c2ccc3c(c2)N(Cc2ccccc2F)C(=O)c2ccccc2S3(=O)=O)cc1OC	-3.8	12.8%	x	20µM*	-19.0%	i

Assay outcomes (PubChem BioAssay)
